A short description of this test: Peg3 promoter luciferase inhibitors, potency, dose response, cell-based, HeLa, CREF/GAPDH counter-screen panel (AID 624167). The note with it: CREF/GAPDH counter-screens; run 1, dose range 1, at 100 µM (top of the series). On the technique in general: A counterscreen serves to expose hits that act by an unwanted route or on another target.
For the compound `Cc1ccc(OCC(=O)c2cc(C)n(Cc3ccco3)c2C)c([N+](=O)[O-])n1`, the inhibition came to 70.8%. Then `COC1CC(C)C(OC)c2cc(O)cc(c2O)NC(=O)C(C)=CC=CC(C)C(OC(N)=O)C(C)=CC(C)C1OC` (stereo not drawn), with 87.1%; and `Cc1cccc(OCC(=O)NCC(=O)N/N=C/c2cc(Br)cc(Br)c2O)c1`, with 67.3%; and `CC1=NOC(=O)/C1=C\c1ccc(-c2ccccc2Br)o1`, with 94.2%.

On to `Cc1oc(-c2ccc3c(c2)OCCO3)cc1C(=O)O`, for which the inhibition turned out to be 98.6%. Then `CCc1ccc(/C=C2\SC(=S)N(CCCC(=O)Nc3ccccn3)C2=O)cc1`, with 78.8%. Consider `COc1cccc2c1C(=O)c1c(O)c3c(c(O)c1C2=O)CC(O)(C(C)=NNC(=O)c1ccc(Cl)c(Cl)c1)CC3OC1CC(N)C(O)C(C)O1` (stereo not drawn), for which the inhibition stood at 92%. In the case of `Cc1cc(C(=O)Nc2cccc(C(=O)O)c2)oc1C`, the inhibition was found to be 89.9%. In the case of `COc1cccc(/C=N/NC(=O)c2c(C)nc3ccc(Cl)cn23)c1O`, the inhibition is -55.4%. Then `CC(C)(C)c1ccc(Oc2ccc(N)cc2)cc1`, with 90.1%; and `O=C(CNc1ccccc1)N/N=C/c1c(O)ccc2ccccc12`, with 57%. Then `O=C(CNC(=O)C(c1ccccc1)c1ccccc1)N/N=C/c1ccc(O)cc1O`, with 30.2%. Then `COc1ccc(/C=C2\SC(=S)N(CCCC(=O)NNC(=O)c3ccccc3O)C2=O)cc1`, with 15%; and `COc1ccc(/C=C2/CCCC(CN(C)C)C2=O)cc1` (stereo not drawn), with 80%.

For the compound `CN(C)c1c([N+](=O)[O-])cc(N2C(=O)C=CC2=O)cc1[N+](=O)[O-]`, the inhibition was determined as 98.9%. Then `OCCCNc1nccc(-c2cc(Nc3cccc(Cl)c3)ncn2)n1`, with 34.2%. Then `O=C(N/N=C/c1ccc(Cl)c([N+](=O)[O-])c1)c1cc(-c2ccc3c4c(cccc24)CC3)n[nH]1`, with 75.4%. `Cc1cc(NC(c2ccc(Cl)cc2)c2ccc3cccnc3c2O)no1` (stereo not drawn): the inhibition was 39.3%.

Regarding `COc1ccc2c(c1)c(=Cc1ccc(N(C)C)cc1)c1cc(-c3ccccc3)[n+](C)n12`, the inhibition stood at 99.5%. The figure for `O=C(Nc1ccccc1C(=O)Nc1nnc(C(F)(F)F)s1)c1ccccc1` is 60.8%; for `NS(=O)(=O)c1ccc(CCNc2nn3c(-c4ccc(F)c(Cl)c4)cnc3s2)cc1` it is 73.4%. Then `Cc1nc(C)c(C(=O)N/N=C/c2cc(Br)ccc2O)s1`, with -7.82%; and `CN1C/C(=C/c2ccccc2[N+](=O)[O-])C(=O)/C(=C\c2ccccc2[N+](=O)[O-])C1`, with 50.1%; and `CCCn1nc(C(=O)Nc2nc(-c3ccccn3)cs2)c2ccccc2c1=O`, with 13.9%.

Take `Cc1ccc(/C=C2\SC(=S)N(CCCC(=O)NNC(=O)c3ccccc3O)C2=O)cc1`: the inhibition turned out to be 76.4%. Then `C/C(=N\NC(=O)c1c(C)nc2ccccn12)c1ccc(O)cc1O`, with 3.34%; and `Cc1ccc(C)c(S(=O)(=O)N2CCN(c3ncnc4sccc34)CC2)c1`, with 62.6%; and `CC(=O)NC(c1ccc(Cl)cc1)c1ccc2cccnc2c1O` (stereo not drawn), with 69.3%. The figure for `O=C(O)c1ccc(CN2C(=O)c3cccc4c([N+](=O)[O-])ccc(c34)C2=O)cc1` is 99.1%; for `CC(C)CC1C(=O)N(Cc2cn(Cc3ccco3)nn2)CCS(=O)(=O)N1Cc1ccc(-c2ccc(F)cc2)cc1` (stereo not drawn) it is 60.2%.

`CN(O)C(=S)c1ccccc1`: the inhibition turned out to be 3.97%. Turning to `O=C(c1ccco1)N1CCN(C(c2ccccc2Cl)c2nnnn2Cc2cccs2)CC1` (stereo not drawn), the inhibition is 69.4%. Then `CCc1ccn2cc(-c3ccc4c(c3)OCO4)nc2c1`, with 92.7%.

As a reminder, the inhibition is the relative decrease from the control value, in per cent.

(Values after PubChem BioAssay AID624167 (Sanford-Burnham Center for Chemical Genomics, 2012).)
